Source: PubChem
A selection: hits, their analogues and other compounds. The true share with any hit is near 2.3%.
M1 ag parental: counter-screen for M1 agonists: effect in parental CHO-K1 cells; Fluo-8 calcium fluorescence; scaled to maximal ATP response, vehicle zero; activation, % at 3 µM; 360,000 tested, 0.48% active; in the data active means activation above about 15%;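 further: untransfected CHO-K1 host cells lacking M1 receptor as counterscreen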
CHO-K1 Ca antag: nonselective inhibitor or artifact in parental CHO-K1 cells; 360,000 tested, 0.6% active; ATP-induced calcium, Fluo-8 fluorescence; inhibition, % at 3 µM;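 active means inhibition above a per-plate cutoff, the plate's mean sample inhibition plus 3 SD, cut at about 24% in these data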
M1 antag: human M1 muscarinic receptor antagonists, primary screen, CHO-K1 cells, Fluo-8 calcium fluorescence, 1536-well; inhibition, % at 3 µM; Muscarinic acetylcholine receptor M1 (Homo sapiens), P11229; CHO-K1 hM1, ACh EC80 antagonist; 360,000 tested, 1.3% active;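 active means percent inhibition above its own plate's cutoff, namely the mean of that plate's compound wells plus 3 SD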;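 further: peak over basal fluorescence ratio during 140 s after agonist addition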
Target sequence (P11229 whole entry, looked up): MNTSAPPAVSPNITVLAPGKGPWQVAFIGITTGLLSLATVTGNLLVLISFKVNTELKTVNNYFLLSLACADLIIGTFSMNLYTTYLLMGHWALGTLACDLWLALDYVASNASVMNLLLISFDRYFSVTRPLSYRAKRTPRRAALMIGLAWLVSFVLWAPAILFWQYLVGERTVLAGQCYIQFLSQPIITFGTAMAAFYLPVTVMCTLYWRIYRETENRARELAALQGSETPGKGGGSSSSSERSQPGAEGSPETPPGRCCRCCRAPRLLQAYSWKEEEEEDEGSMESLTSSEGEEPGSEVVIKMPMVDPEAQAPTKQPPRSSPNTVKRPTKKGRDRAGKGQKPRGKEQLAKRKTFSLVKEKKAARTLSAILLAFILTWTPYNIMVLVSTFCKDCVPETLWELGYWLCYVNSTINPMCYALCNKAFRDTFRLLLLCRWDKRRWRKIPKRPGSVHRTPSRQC
CHRM1 agonist: human M1 muscarinic receptor agonists, primary screen, Fluo-8 calcium fluorescence, CHO-K1 cells, HTS; activation, % at 3 µM; Muscarinic acetylcholine receptor M1 (Homo sapiens), P11229; CHO-K1 hM1, agonist mode; 0% DMSO, 100% acetylcholine EC100; AID 588814, 2011; 360,000 tested, 0.33% active;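 active means activation above the run's mean compound activation plus 3 SD, cut at about 16% in these data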;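 further: peak over basal fluorescence ratio within a 140 s kinetic read after compound addition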
M1 PAM: human M1 muscarinic receptor positive allosteric modulators, primary screen, CHO-K1 cells, Fluo-8 calcium fluorescence, 1536-well; 360,000 tested, 0.088% active; CHO-K1 hM1, ACh EC20; 0% = ACh EC20, 100% = maximal ACh; Muscarinic acetylcholine receptor M1 (Homo sapiens), P11229; activation, % at 3 µM; AID 588819, 2011; in the data active means activation above about 19%, passing the limit was not always enough
CHO-K1 Ca PAM: nonselective calcium activators in parental CHO-K1 cells, primary screen, counter-screen for M1 PAM project, cell-based, Fluo-8 calcium fluorescence, full deck, 1536-well; ATP EC20; 0% at ATP EC20, 100% at ATP max; activation, % at 3 µM; 360,000 tested, 0.02% active;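 active means activation above the run cutoff, the mean activation of all test compounds plus 3 SD, cut at about 40% in these data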;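 further: peak over basal fluorescence ratio in a 140 s read after ATP addition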
Of the large screens only hits and unclear results are named; the others gave an inactive call.

CCCCn1nnnc1C(c1ccccc1OC(F)(F)F)N1CCN(C/C=C/c2ccccc2)CC1 (stereo unspecified)	none
CCCCc1cc(=O)oc2c(C)c(OCc3nn[nH]n3)ccc12	none
CN1CCN(C(=O)c2ccc(-c3cnc4cccnn34)cc2)CC1	none
COc1ccc(CN(C)C2c3ccccc3-c3ccccc32)cc1	none
COc1ccc(C(=O)Nc2ccc(N3CCN(C(=O)c4ccccc4C)CC3)cc2)cc1	none
CSc1nc(N)nc(SCC(=O)Nc2ccc(Cl)cc2)c1C#N	none
COc1cccc(-c2nc(-c3ccccc3)c3ccc(Cl)cc3n2)c1	none (no result: M1 antag, CHRM1 agonist, M1 PAM)
CC(/C=N/NC(=O)CCn1nnc2ccccc21)=C\c1ccccc1	none
CC(=O)c1ccccc1C(=O)N1CCCC(N2CCN(Cc3ccc4c(c3)OCO4)CC2)C1 (stereo unspecified)	none
CC(=O)Nc1cccc(-c2nc3ccc(NC(C)=O)cc3s2)c1	none
CCCCC(=O)N1CCCC(C(=O)OCC)C1 (stereo unspecified)	CHRM1 agonist 26
CC1CCCC(NC(=O)c2cccs2)C1C (stereo unspecified)	none
CSc1ccc(C(=O)C2CCCN(Cc3cccc4nccnc34)C2)cc1 (stereo unspecified)	M1 antag 68
CC1CCc2nc3sc4c(c3c(N)c2C1)CCCC4 (stereo unspecified)	none
CCN(CC)c1ccc(/C=C(\C#N)C(=O)c2ccc(Br)cc2)cc1	M1 ag parental 110, CHO-K1 Ca antag 74, M1 antag 85, CHRM1 agonist 178
CC(=O)c1ccc(-n2cc(-c3ccc(C(C)(C)C)cc3)[n+]3c2SCCC3)cc1	M1 antag 39
O=S(=O)(c1ccccc1)N1CCC(O)(CSc2ccc(F)cc2)CC1	M1 ag parental 18
CCOC(=O)Cc1c(-c2cccc(Br)c2)nc2c3ccccc3ccn12	none (no result: M1 antag, CHRM1 agonist, M1 PAM)
O=C(Cn1cnc2ccccc21)N1CCc2ccccc21	CHO-K1 Ca antag 28
Cc1cccc(Cc2c(C)nc3nc(SCC(=O)O)nn3c2C)c1	none
CCOC(=O)CN1C(=O)N[C@@H](c2cccc(F)c2)C(C(C)=O)=C1C	none
O=C(NC(=S)Nc1cccnc1)c1cc2ccccc2o1	none
CCCCCCCCc1nc(=S)[nH][nH]1	CHO-K1 Ca antag 25
CCOc1ccc(S(=O)(=O)NN=C2CCN(C(C)=O)CC2)cc1	none
COc1ccc(NC(=O)CN2CCN(C3c4ccccc4-c4ccccc43)CC2)cc1	CHO-K1 Ca PAM 52.8
COC(=O)c1ccc(CN2CCN(C3CCCCC3)C(CCO)C2)cc1 (stereo unspecified)	M1 antag 60
CCOC(=O)C1=CCN(S(=O)(=O)c2ccccc2C)C1c1cccc(Br)c1 (stereo unspecified)	none
O=C(N/N=C/c1cc(Cl)cc(Cl)c1O)c1ccncc1	M1 ag parental 15.2
CC(C)Sc1cc(Cl)nc(NC(=O)Nc2ccccc2)n1	none
CC(OC(=O)Cn1[nH]c(=O)c2ccccc2c1=O)C(=O)c1ccccc1 (stereo unspecified)	CHO-K1 Ca antag 24
COC(=O)c1ccc(CN2CCC(n3nccc3NC(=O)C3CCCC3)CC2)cc1	CHRM1 agonist 21
COc1ccccc1C(=O)C1CCCN(Cc2cccc(OCCO)c2)C1 (stereo unspecified)	none
Oc1cc(O)cc(/C=C/c2ccc(O)c(O)c2)c1	CHRM1 agonist 27
O=C(NC(Cc1ccc2c(c1)OCO2)C(=O)NC(Cc1ccccc1)C(=O)O)c1ccccc1 (stereo unspecified)	CHO-K1 Ca antag 25
O=C(Nc1ccccc1)Nc1nc(-c2ccccc2)cs1	none
C/C(N)=C(/C#N)C(=O)COC(=O)Cc1coc2ccc3ccccc3c12	M1 ag parental 19
COc1ccc(C(=O)OCC[N+]2(C)CCCCC2)cc1	none
CC1(C(=O)NCc2cccc(C(F)(F)F)c2)CCN1Cc1ccc2ccccc2c1 (stereo unspecified)	M1 antag 32
Cc1ccccc1NC1=NCC(c2ccc([N+](=O)[O-])cc2)S1 (stereo unspecified)	M1 ag parental 19
CCCNC(=O)C1(C)CCN(C(=O)c2ccc3c(c2)CCO3)C1 (stereo unspecified)	M1 PAM 30.6
CN(C)CCC(=O)C(Cc1ccccc1)c1ccccc1 (stereo unspecified)	M1 antag 73
CCN1CCC2(CC1)N=C(c1ccc(F)cc1)C(=S)N2C(=O)c1ccc(C(C)(C)C)cc1	M1 antag 101
Cc1cccc(/C=N/NC(=O)c2cc(C3CC3)nc3ccccc23)n1	CHO-K1 Ca antag 26
COc1cccc(C(C)(O)c2nc(-c3ccoc3)cs2)c1 (stereo unspecified)	none
CCC(c1nnnn1-c1ccc2c(c1)OCCO2)N1CCN(C/C=C/c2ccccc2)CC1 (stereo unspecified)	none
O=C(O)CCC(=O)Nc1ccc(S(=O)(=O)N2CCCC2)cc1	CHO-K1 Ca antag 25
COc1ccc(C(C(=O)NC2CCCC2)N(C(=O)c2ccoc2C)c2ccccc2)cc1 (stereo unspecified)	none
C#CCOCCOCCOCCNc1nc(N2CCN(C(=O)CCCCCCCCCCNC(=O)Cn3cc(CCCCCN)nn3)CC2)nc(N2CCN(C(=O)CCCCCCCCCCNC(=O)Cn3cc(CCCCCN)nn3)CC2)n1	M1 antag 39
COc1ccc(CCNc2ncnc3sccc23)cc1OC	M1 ag parental 17, CHO-K1 Ca antag 34, M1 antag 40
CCc1nc2ccc(C(=O)NCc3ccc(OC)cc3)cn2c1N(C)Cc1ccc(OC)cc1	none
COc1cc(S(=O)(=O)N(Cc2cccs2)CC2CCCO2)ccc1-n1cnnn1 (stereo unspecified)	none
C#CCOc1ccc(C2C3=C(CCCC3=O)N(CC(=O)O)C3=C2C(=O)CCC3)cc1Br	none
Cc1ccc(OCCOC(=O)C2CCN(S(=O)(=O)c3ccc(C)c(C)c3)CC2)cc1	none
CCc1nc2ccc(C(=O)NCCCN(C)C)cn2c1N(C)CCCc1ccccc1	none
O=C(NCC(Cl)c1ccc2ccccc2c1)c1c(F)cccc1F (stereo unspecified)	M1 ag parental 20
CCCCN1CCN=C1N(C)C	none
CCOC(=O)c1c(C)[nH]c(C(C)=NNC(=O)Cn2nc(C)cc2C)c1C	none
CCCCN(C)CCCNC(=O)c1cccc(N2CCCC2=O)c1	none
